These results are taken from PubChem BioAssay (NCATS).

Inconclusive results are not listed. Activity calls are given as the source filed them. Calls come from the whole dose curve; as a rule, active = well fitted activation curve with a large enough effect; inconclusive = small, poorly fitted or top-dose-only effect; inactive = no such curve, though single readings can be large or run the other way.
Potency is the fitted concentration of half-maximal effect.

The target in this assay is Cellular tumor antigen p53 (Homo sapiens) (UniProt P04637). Put plainly: Primary qHTS for small molecule compounds that upregulate eGFP-tagged delta133p53alpha (in N-terminal) cells. (AID 2060322).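 For activation: cells pre-induced with doxycycline then dosed without doxycycline; series mostly up to about 56 µM; 0% = DMSO vehicle and 100% = reference activator.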 Note: nearly all actives have a fitted effect of over 75% in size. The following applies: NCI-H358 eGFP-delta133p53alpha fluorescence, 24 h; activation: active compounds read high. In a few lines: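 NCI-H358 cells pre-induced 24 h with 10 ng/ml doxycycline for eGFP-delta133p53alpha, plated dox-free and exposed 24 h at 37C to titrated compounds. Fixed, Hoechst-stained; gated GFP peak intensity by laser scanning cytometry, normalized to DMSO (0%) and 57.5 uM 5-azacytidine (100%).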
Sequence of Cellular tumor antigen p53 (Homo sapiens) (P04637 whole entry, looked up): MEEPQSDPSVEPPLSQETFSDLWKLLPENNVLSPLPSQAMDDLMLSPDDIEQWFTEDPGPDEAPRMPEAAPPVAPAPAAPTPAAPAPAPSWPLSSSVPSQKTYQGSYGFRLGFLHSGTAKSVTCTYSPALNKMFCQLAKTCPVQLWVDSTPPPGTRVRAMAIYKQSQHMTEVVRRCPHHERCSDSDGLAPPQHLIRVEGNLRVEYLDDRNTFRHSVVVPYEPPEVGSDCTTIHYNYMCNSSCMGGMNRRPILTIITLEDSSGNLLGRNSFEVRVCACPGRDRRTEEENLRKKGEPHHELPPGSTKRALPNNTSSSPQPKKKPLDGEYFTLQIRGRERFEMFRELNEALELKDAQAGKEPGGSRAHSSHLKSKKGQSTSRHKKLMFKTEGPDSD
In general terms: Quantitative high-throughput screening tests each substance at several concentrations.
Regarding `CCC=CC[C@H]1C(=O)CC[C@@H]1CC(=O)OC`, the activation is 10.3% (inactive).

With `CN1CCN(C2=Nc3ccccc3Sc3ccc(Cl)cc32)CC1`, the activation was 15.3% (inactive).

For `C[N+]12CCC(CC1)C(OC(=O)C(O)(c1ccccc1)c1ccccc1)C2` (stereo not drawn), the activation is -8.47% (inactive).

For `CC(=O)O[C@]1(C(C)=O)CC[C@H]2[C@@H]3C=C(Cl)C4=CC(=O)CC[C@]4(C)[C@H]3CC[C@@]21C`, the activation was -6.69% (inactive).

Take `CO[C@H]1/C=C\O[C@@]2(C)Oc3c(C)c(O)c4c(O)c(c(C=NN5CCN(C6CCCC6)CC5)c(O)c4c3C2=O)NC(=O)C(C)=CC=C[C@H](C)[C@H](O)[C@@H](C)[C@@H](O)[C@@H](C)[C@H](OC(C)=O)[C@H]1C`: the Potency was 24.3 µM (active).

Consider `O=C(O)C(S)C(S)C(=O)O` (stereo not drawn), for which the activation was -37.9% (inactive).

On to `CCN(CC)S(=O)(=O)c1ccc(C(=O)O)cc1`, for which the activation is -11.7% (inactive).

Consider `CCNC(=O)[C@H]1O[C@@H](n2cnc3c(N)nc(NCCc4ccc(CCC(=O)O)cc4)nc32)[C@H](O)[C@H]1O`, for which the activation is 29.2% (inactive).

Take `N/C(=N\N=C\c1ccc(Cl)cc1)N/N=C/c1ccc(Cl)cc1`: the activation is 0% (inactive).

Regarding `CC(=O)N[C@@H](CCC(N)=O)C(=O)O`, the activation is -8.37% (inactive).

Regarding `O=C(OCC(O)CO)c1ccccc1Nc1ccnc2c(C(F)(F)F)cccc12` (stereo not drawn), the activation is -13.4% (inactive).

For the compound `COc1cc(C=CC(=O)CC(=O)C=Cc2ccc(O)c(OC)c2)ccc1O`, the Potency is 39.5 µM (active).

Turning to `O=C(O)[C@H](CC(=O)N1C[C@@H]2CCCC[C@H]2C1)Cc1ccccc1`, the activation is -15.3% (inactive).
